From PubChem
This is one part of a sample in which hits are shown more often than they occur.
VACV E9 pol inh – inhibitors of vaccinia virus processive DNA synthesis (E9 polymerase); in vitro processive DNA synthesis, absorbance read-out; stronger effect = lower value; normalized absorbance, % (test concentration not listed); 46,000 compounds, 0.94% hits; in the data active = normalized absorbance mostly below about 85%, no sharp cut-off; inactive = mostly above about 86%
Numbers without * were called inactive.

SMILES	VACV E9 pol inh
O=C(O)c1ccc2c(c1)no[n+]2[O-]	100.1
CC(NC(=O)c1cccc(N)c1)c1ccccc1 (centres undefined)	100.1
CN(C)CC(O)Cn1c2ccc(Cl)cc2c2cc(Cl)ccc21 (centres undefined)	27.3*
O=C(CSC1=NCCc2ccccc21)c1ccc(-c2ccccc2)cc1	69.0*
O=C(O)c1oc2ccccc2c1COc1ccccc1	71.6*
Oc1c(Cl)cc(Cl)cc1/C=N/c1nc2c(s1)CCCC2	97.1
CCOC(=O)N1CCN(S(=O)(=O)c2ccccc2)CC1	99.6
O=C(O)CCC(=O)Nc1cccc(-c2nc3ccccc3[nH]2)c1	99.4
CC(=Nc1c2c(nc3ccccc13)N(C)CC2)N(C)C	99.8
CC(=O)NC(NCCC12CC3CC(CC(C3)C1)C2)(C(F)(F)F)C(F)(F)F	99.8
Cc1ccc(Cn2nnc3c(=O)n(Cc4ccc(C(F)(F)F)cc4)cnc32)cc1	98.3
CN(C)CCNc1cc(-c2cccnc2)nc2ccccc12	48.0*
Clc1ccc(-c2cc3c(nn2)Nc2ccccc2N3)cc1	99.8
CCN(CC)S(=O)(=O)c1cc(C(=O)NC2CC2)ccc1Cl	104.6
CC1CCN(c2cc(N(C)C)c3noc4c3c2C(=O)c2ccccc2-4)CC1	69.9*
O=C(O)/C=C\C(=O)N1CCN(c2nc(-c3ccccc3)ns2)CC1	95.2
Cc1ccc(C(=O)c2oc3ccccc3c2NC(=O)C2COc3ccccc3O2)cc1 (centres undefined)	100.3
CC(C)C(=O)Nc1nnc(-c2ccccc2)s1	60.0*
Oc1ccc(Br)cc1C=NCC12CCC3CC(CC(C3)C1)C2	100.1
Cc1c(C)c2ccc(OCC(N)=O)cc2oc1=O	95.5
OC(CN1CCNCC1)Cn1c2ccccc2c2cc(Br)ccc21 (centres undefined)	55.8*
CCOC(=O)c1cc(-c2ccccc2)n(-c2ccc(C(=O)O)cc2)c1C	60.6*
N#Cc1cnn2c(-c3ccc(Cl)c(Cl)c3)ccnc12	104.6
O=C(CCOc1ccccc1)Nc1nnc(-c2ccc(Cl)cc2)o1	95.2
CCN1CCN(CC(O)COc2ccc(C3CCCCC3)cc2)CC1 (centres undefined)	98.4
SMILES	VACV E9 pol inh
Cc1ccc(-n2[nH]c(=O)c(N=O)c2O)cc1C	93.4
O=C(NC1CCCC1)C1CCN(C(=O)c2sccc2-n2cccc2)CC1	100.0
CC(C)N(C(=O)CSc1nncn1C)c1ccccc1	96.9
CCN1C(=O)c2cccc3c(S(=O)(=O)NCCO)ccc1c23	102.6
c1ccc(COn2c(-c3ccccc3)nc3ncccc32)cc1	83.6
S=c1cc(-c2ccccc2)ss1	84.3
O=C(O)/C=C/c1c(Cl)nc2sccn12	78.0
O=C1NC(=O)N(c2ccccc2)C(=O)/C1=C/c1ccco1	99.8
CN(C)CCNc1cc(-c2ccncc2)nc2ccccc12	62.7
Cc1cc2c(C(C)C)c(O)c(O)c(C=O)c2c(O)c1-c1c(C)cc2c(C(C)C)c(O)c(O)c(C=O)c2c1O	17.9*
Nc1cccc(C2=NCCN2)c1	99.3
Cc1ccc2c(c1)c1cccc3c1n2CCN3CCC(N)=O	63.3*
O=C(c1sc2cc(F)ccc2c1Cl)N1CCCCCC1	79.5
COC(=O)c1cc(-c2cccnc2)nc2ccccc12	96.4
Cc1cc(C)nc(NC2=NCCN2)n1	48.1*
COc1ccccc1-c1nn(CCC#N)c2nc(C(F)(F)F)cc(C3CC3)c12	102.1
COc1ccc(C(=O)CSc2ncccn2)cc1	103.4
O=C(c1ccc2c(c1)N(Cc1ccc(F)cc1)CCS2)N1CCCCC1	89.3
Brc1ccccc1[C@@H]1Nc2ccccc2[C@@H]2C=CC[C@@H]21	100.1
CCN(CC)CCOC(=O)C(c1ccccc1)c1ccccc1	102.7
N#C/C(=C(/O)C(F)(F)F)c1nc2ccccc2[nH]1	99.9
O/N=C/c1cccs1	124.1
Cc1ccc(C(=O)CSc2nnnn2-c2cccc(C)c2)cc1	97.6
Cc1ccc(S(=O)(=O)N2N=NC3C4CC(C5CC=CC54)C32)cc1 (centres undefined)	100.1
CC1=NN(c2ccccc2)C(=O)/C1=C/c1cn(CC(O)CN2CCCCC2)c2ccccc12 (centres undefined)	31.9*
SMILES	VACV E9 pol inh
CC(=C\c1ccccc1)/C=C1/SC(=O)NC1=O	99.3
O=C(COc1ccc2ccccc2c1)NCc1ccc2c(c1)OCO2	106.3
Cc1ccc(Nc2ccc3noc4c3c2C(=O)c2ccccc2-4)cc1	100.5
Cc1ccc(/C=C2/Sc3ccccc3NC2=O)cc1	99.0
CCCC1Nc2ccccc2S(=O)(=O)N1 (centres undefined)	113.5
COC(=O)c1c2c(n3ccc(C)cc13)C(=O)c1ccccc1C2=O	95.9
O=C(/C=C/c1ccco1)NCCc1ccccc1	102.2
O=C(O)CN1C(=O)S/C(=C\c2ccc(Br)cc2)C1=O	93.5
CCOC(=O)c1cnc2c(ccc3ccccc32)c1NCCOC(=O)C(C)(C)C	100.3
Clc1ccc(C=NCc2ccc(-c3cccs3)s2)cc1	99.4
S=c1[nH]c(-c2ccccc2)c(-c2ccccc2)o1	62.5*
